Laboratory results as given in article PMC5540273 (PLoS ONE, 2017).

What was measured:
Details in all cases: concentration: 1 μM, replicates: in singlicate; n = 1
FLT3-autoinhibited = system: FLT3-autoinhibited
FLT3 = system: FLT3
FLT4 = system: FLT4
FRK = system: FRK
FYN = system: FYN
GAK = system: GAK
GCN2(Kin.Dom.2,S808G) = system: T1, GCN2(Kin.Dom.2,S808G)
T1 construct: gene EIF2AK4

GRK1 = system: GRK1
GRK2 = system: T2, GRK2
T2 construct: gene ADRBK1

GRK3 = system: T3, GRK3
T3 construct: gene ADRBK2
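Also: KINOMEscan kinase panel screen.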

| SMILES | %Inh (FLT3-autoinhibited) | %Inh (FLT3) | %Inh (FLT4) | %Inh (FRK) | %Inh (FYN) | %Inh (GAK) | %Inh (GCN2(Kin.Dom.2,S808G)) | %Inh (GRK1) | %Inh (GRK2) | %Inh (GRK3) |
| --- | --- | --- | --- | --- | --- | --- | --- | --- | --- | --- |
| NS(=O)(=O)c1cccc(-c2ccc3ncc(N4CCOCC4)nc3c2)c1 [GSK1535721] | 12% | 0% | 12% | 11% | 16% | 15% | 0% | 3% | 0% | 30% |
| Cl.Oc1cccc(Nc2ccnc3cc(-c4ccncc4)ccc23)c1 [GW494601] | 3% | 28% | 97.4% | 97.6% | 95.7% | 76% | 0% | 0% | 0% | 36% |
| O=C1Cc2cc(Nc3nc(NCc4cccc(S(=O)(=O)C(F)(F)F)c4)ncc3C(F)(F)F)ccc2N1 | 0% | 0% | 0% | 0% | 0% | 8% | 28% | 0% | 30% | 22% |
| Cc1ccc(C(=O)NCC(N)=O)cc1-n1c(C)cc(OCc2ccc(F)cc2F)c(Br)c1=O | 0% | 13% | 0% | 25% | 20% | 6% | 0% | 20% | 0% | 0% |
| CN(C1=C(c2ccccc2)C(=O)NC1=O)c1ccccc1 [SB-334860] | 3% | 0% | 20% | 2% | 39% | 7% | 0% | 9% | 8% | 7% |
| CNc1ncnc2[nH]ncc12 [SKF-18355] | 0% | 0% | 0% | 0% | 0% | 0% | 0% | 29% | 0% | 0% |
| COc1ccc(Nc2nccc(N3CCC(NC(=O)Nc4cccc(C(C)=O)c4)C3)n2)cc1 (stereo not drawn) [GSK1379731] | 0% | 34% | 4% | 0% | 1% | 0% | 0% | 0% | 0% | 4% |
| COc1cc2ncn(-c3cc(OCc4sccc4Cl)c(C(N)=O)s3)c2cc1OC [GSK448459] | 0% | 31% | 67% | 10% | 15% | 86% | 7% | 0% | 0% | 33% |
| O=c1cc(N2CCOCC2)nc2n(Cc3cccc4ccccc34)ccn12 [GSK2333389] | 3% | 10% | 8% | 0% | 0% | 1% | 1% | 13% | 0% | 0% |
| [2H]C([2H])(c1cccc(C(F)(F)F)c1C)n1ccn2c(=O)nc(N3CCOCC3)cc12 [GSK2336394] | 0% | 12% | 3% | 6% | 44% | 0% | 0% | 0% | 0% | 20% |
| COc1ccc(Nc2nccc(N3CCC(NC(=O)Nc4cc(C)ccc4C)C3)n2)cc1 (stereo not drawn) [GSK1379741] | 0% | 0% | 1% | 0% | 2% | 9% | 0% | 0% | 0% | 0% |
| O=C1NC(=O)C(N2CCc3ccccc32)=C1c1cccc(Cl)c1 [SB-408010] | 21% | 0% | 2% | 0% | 0% | 10% | 17% | 53% | 0% | 0% |
| CCCCCc1nc2c(N)ncnc2n1CCCCC [SKF-97255] | 0% | 0% | 0% | 0% | 0% | 0% | 4% | 38% | 0% | 6% |
| O=c1cc(N2CCOCC2)nc2n(Cc3cccc(Cl)c3Cl)c(C3CC3)nn12 [GSK2358994] | 0% | 10% | 10% | 0% | 6% | 11% | 0% | 0% | 0% | 0% |
| Nc1nc(-c2ccc3c(N)n[nH]c3c2)cc(N2CCCC2)n1 [GSK2227430] | 0% | 0% | 0% | 0% | 0% | 0% | 0% | 0% | 0% | 0% |
| COCCNC(=O)c1ccc(-c2cc(C(=O)NC3CC3)cc(F)c2C)cc1 [GW868318] | 0% | 15% | 5% | 32% | 2% | 0% | 12% | 32% | 0% | 18% |
| CN1c2ccc(NCc3ccc(F)cc3)cc2-c2c(cnn2C)S1(=O)=O | 24% | 12% | 0% | 10% | 12% | 0% | 0% | 11% | 0% | 0% |

| SMILES | %Inh (FLT3-autoinhibited) | %Inh (FLT3) | %Inh (FLT4) | %Inh (FRK) | %Inh (FYN) | %Inh (GAK) | %Inh (GCN2(Kin.Dom.2,S808G)) | %Inh (GRK1) | %Inh (GRK2) | %Inh (GRK3) |
| --- | --- | --- | --- | --- | --- | --- | --- | --- | --- | --- |
| Fc1ccc(-c2ncn(CCCN3CCOCC3)c2-c2cccnc2)cc1 [SB-211743] | 0% | 9% | 0% | 0% | 0% | 2% | 8% | 16% | 0% | 7% |
| NS(=O)(=O)CCc1cccc(Nc2nccc(-c3c(-c4cccc(NC(=O)c5c(F)cccc5F)c4)nn4ccccc34)n2)c1 [GSK336735] | 11% | 98.9% | 99.2% | 97.2% | 96.7% | 28% | 87% | 0% | 0% | 89% |
| Cn1ccc2ncnc(Oc3ccc(NC(=O)Nc4ccncc4)c(Cl)c3)c21 | 0% | 0% | 0% | 0% | 0% | 0% | 11% | 7% | 0% | 0% |
| O=C(c1ccc(-c2cc(-c3c[nH]nc3-c3ccccn3)ccn2)cc1)N1CCOCC1 [GW812171] | 0% | 1% | 0% | 0% | 0% | 34% | 0% | 26% | 0% | 20% |
| Cc1nnc(-c2ccc3occ(-c4ccc(C(C)O)cc4)c3c2)o1 (stereo not drawn) | 4% | 0% | 6% | 10% | 15% | 0% | 23% | 0% | 0% | 12% |
| CC(=O)Nc1ccc(COc2ccc(Nc3ccnc4cc(-c5ccccn5)ccc34)cc2)cc1.Cl [GW440148] | 38% | 98% | 99.9% | 0% | 47% | 8% | 0% | 0% | 0% | 17% |
| C[C@@H](Oc1cc(-n2cnc3ccc(NC(=O)NC(C)(C)C)cc32)sc1C(N)=O)c1ccccc1Cl [GSK346294] | 0% | 0% | 1% | 10% | 6% | 0% | 0% | 0% | 0% | 34% |
| Fc1ccc(-c2ncn(CCCN3CCOCC3)c2-c2ccccn2)cc1 [SB-211742] | 0% | 20% | 0% | 6% | 0% | 6% | 0% | 0% | 2% | 0% |
| COc1cc2c(cc1OCCN1CCN(C)CC1)ncc1c3ccc(C#N)cc3[nH]c21 | 97.4% | 98.6% | 0% | 2% | 25% | 99.6% | 90.8% | 32% | 0% | 0% |
| c1ccc(-c2n[nH]cc2-c2ccnc3ccccc23)nc1 [GW271431] | 5% | 3% | 25% | 10% | 43% | 79% | 3% | 0% | 0% | 34% |
| Cc1cccc(Cn2ccn3c(=O)cc(N4CCOCC4)nc23)c1 [GSK2297542] | 2% | 11% | 0% | 7% | 21% | 20% | 6% | 0% | 0% | 16% |
| O=c1cc(N2CCOCC2)nc2n(Cc3cccc(C(F)(F)F)c3)ccn12 [GSK2297543] | 12% | 0% | 0% | 0% | 42% | 0% | 0% | 0% | 0% | 0% |
| Cn1cc(-c2ccc3c(c2)CCN3C(=O)Cc2ccccc2Cl)c2c(N)ncnc21 [GSK2608885] | 20% | 99.3% | 99.8% | 97.9% | 97.1% | 33% | 81% | 0% | 0% | 0% |
| COc1ccc(COc2cc(-n3cnc4ccccc43)sc2C(N)=O)cc1 [GSK1024304] | 0% | 4% | 1% | 0% | 16% | 17% | 0% | 0% | 0% | 10% |
| Cc1nnc(-c2ccc(C)c(-c3ccc(C(=O)Nc4ccc(NS(C)(=O)=O)cc4)cc3)c2)o1 [GW702865] | 0% | 0% | 8% | 0% | 17% | 0% | 10% | 0% | 0% | 0% |
| Cc1nnc(-c2ccc3ncc(-c4ccc(S(C)=O)cc4)n3c2)o1 (stereo not drawn) | 20% | 4% | 6% | 29% | 10% | 9% | 0% | 9% | 43% | 0% |
